# Source: the supplement of paper PMC10127200
# Where a name gives a salt, the structure may show the parent alone.
# Key:
# Test in all cases: Euclidean distance of Cell Painting phenotypic profile (signed KS, 77 features) to DMSO centroid (dimensionless distance); 5 or 10 uM (library dependent); higher = stronger phenotypic change vs DMSO (phenoactivity)
# Conditions in all cases: 48 h
# [1] = test system: 786-O
# Method in brief: (§1)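 Phenoactivity is defined as the Euclidean distance from a compound profile to the median vehicle profile. Each profile comprised 77 Harmony features, scored as signed Kolmogorov-Smirnov statistics versus same-plate vehicle wells, then plate-position corrected, correlation-weighted and replicate-averaged at the top dose. Five cancer lines and one healthy fibroblast line were exposed to library compounds for 48 h at 10 or 5 uM (0.1% DMSO final).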
# [2] = test system: A549
# Method in brief: as §1
# [3] = test system: DU145
# Method in brief: as §1
# [4] = test system: FB
# Method in brief: as §1
# [5] = test system: HEPG2
# Method in brief: as §1
# [6] = test system: OVCAR4
# Method in brief: as §1
SMILES,Euclidean distance [1],Euclidean distance [2],Euclidean distance [3],Euclidean distance [4],Euclidean distance [5],Euclidean distance [6]
CC(CCc1ccc(O)cc1)NCC(O)c1ccc(O)cc1 (stereo not given) [Ractopamine HCl],0.802,0.83,0.987,1.14,0.522,1.07
N#Cc1c(Oc2ccc(F)c(NC(=O)Cc3cccc(C(F)(F)F)c3)c2)ccc2nc(NC(=O)C3CC3)sc12,2.61,2.09,0.85,1.19,1.22,2.04
O=[N+]([O-])c1cncn1CCN1CCOCC1 [Nimorazole],0.827,0.551,1.21,0.76,1.18,0.937
CCCCC(CC)COC(=O)CC(C(=O)OCC(CC)CCCC)S(=O)(=O)O (stereo not given) [Docusate Sodium],0.771,0.602,0.942,1.2,0.96,1.25
C#C[C@]1(O)CC[C@H]2[C@@H]3CCc4cc(OC5CCCC5)ccc4[C@H]3CC[C@@]21C [Quinestrol],1.6,1.26,1.69,1.48,0.902,1.67
O=c1ccn(C2OC(COP(=O)(O)O)C(O)C2O)c(=O)[nH]1 (stereo not given) [Uridine 5'-monophosphate],1.18,1.21,1.33,1.3,1.01,1.23
CC[C@H](C)[C@H](NC(=O)[C@H]([C@@H](C)CC)N(C)C(C)=O)C(=O)N[C@H](C(=O)N[C@@H](CC(C)C)C(=O)[C@@]1(C)CO1)[C@@H](C)O [Epoxomycin],2.19,2.8,2.62,2.62,2.95,3.12
OCC1OC(OC2OC(CO)C(O)C(O)C2O)C(O)C(O)C1O [D-(+)-Trehalose Anhydrous],1.42,1.05,1.04,1.26,0.946,0.855
CCOc1cc(N)c([N+](=O)[O-])cc1C(=O)NC1CCN(CC2CC=CCC2)CC1 (stereo not given) [Cinitapride Hydrogen Tartrate],1.33,1.05,1.38,1.21,0.924,1.57
O=C(c1ccc(F)cc1)C1CCN(CCn2c(=O)[nH]c3ccccc3c2=O)CC1 [Ketanserin],1.44,0.68,0.898,0.767,0.883,1.08
CC[C@@H](CO)NCCN[C@@H](CC)CO [Ethambutol HCl],1.4,1.22,0.738,0.916,1.17,0.884
Cc1ccc(-c2c(-c3nn(C)c4ncnc(N5CC[C@H](N6CCCCC6)C5)c34)cnn2C)cc1,0.748,0.927,0.814,1.22,0.843,1.27
Cc1cccc(C)c1OCC(=O)N[C@@H](Cc1ccccc1)[C@@H](O)C[C@H](Cc1ccccc1)NC(=O)[C@H](C(C)C)N1CCCNC1=O [Lopinavir],2.06,1.69,1.44,1.1,0.896,1.92
CNC(=O)[C@@H](NC(=O)[C@H](CC(C)C)[C@H](O)C(=O)NO)C(C)(C)C [Marimastat (BB-2516)],1.09,2.02,1.14,1.06,0.866,1.4
Cc1ncc(CO)c(CO)c1O [Pyridoxine HCl],0.686,0.861,0.642,0.7,0.426,1.11
C[C@H]1O[C@H](O[C@H]2[C@H](O)[C@@H](O)[C@@H](O[C@H]3[C@H](O)[C@@H](O)C(O)O[C@@H]3CO)O[C@@H]2CO)[C@H](O)[C@@H](O)[C@@H]1N[C@H]1C=C(CO)[C@@H](O)[C@H](O)[C@H]1O (stereo not given in full) [Acarbose],1.5,1.91,1.47,1.59,0.847,1.46
C[C@@H](Oc1cc(-c2cnn(C3CCNCC3)c2)cnc1N)c1c(Cl)ccc(F)c1Cl,3.69,4.3,3.56,5.27,4.27,4.15
C[C@@H]1O[C@@H](O[C@H]2[C@H](Oc3cc(O)c4c(c3)O[C@H](c3ccc(O)cc3)CC4=O)O[C@H](CO)[C@@H](O)[C@@H]2O)[C@H](O)[C@H](O)[C@H]1O [Naringin],1.25,1.01,0.644,1.2,0.575,1.74
CC(C)[N+](C)(CCOC(=O)C1c2ccccc2Oc2ccccc21)C(C)C [Propantheline bromide],0.803,0.839,0.798,0.725,0.423,0.718
CN1C2CCCC1CC(NC(=O)c1nn(C)c3ccccc13)C2 (stereo not given) [Granisetron HCl],1.32,0.903,1.37,1.04,1.27,1
CC(C)NC(=O)COc1cccc(-c2nc(Nc3ccc4[nH]ncc4c3)c3ccccc3n2)c1,2.53,3.23,3.11,2.67,1.76,2.43
O=C1Nc2ccc(I)cc2/C1=C/c1cc(Br)c(O)c(Br)c1,1.58,0.975,0.984,1.02,0.668,1.3
CN(Cc1cc(Br)cc(Br)c1N)C1CCCCC1 [Bromhexine],0.96,1.02,0.619,0.847,0.566,1.03
CN1C[C@@H]2C[C@H]1CN2c1cc2c(cc1F)c(=O)c(C(=O)O)cn2C1CC1 [Danofloxacin Mesylate],1.72,1.87,1.14,0.963,1.05,0.974
Cc1cc(N2CCN([C@@H]3CN[C@H](C(=O)N4CCSC4)C3)CC2)n(-c2ccccc2)n1 [Teneligliptin hydrobromide],1.1,1.09,2.06,1.2,1.21,1.33
